Test [1] deals with Dual specificity protein kinase CLK3 (Homo sapiens) (UniProt P49761). The conditions noted are these: at 1 µM.
For test [2], the target named is Dual specificity tyrosine-phosphorylation-regulated kinase 1A (Homo sapiens) (UniProt Q13627). Conditions: at 0.1 µM.
The target is the same in test [3]. Conditions: at 1 µM.
For test [4], the target named is Dual specificity tyrosine-phosphorylation-regulated kinase 1B (Homo sapiens) (UniProt Q9Y463). The conditions noted are these: at 0.1 µM.
Chain of Dual specificity tyrosine-phosphorylation-regulated kinase 1B (Homo sapiens) (Q9Y463 whole entry, looked up): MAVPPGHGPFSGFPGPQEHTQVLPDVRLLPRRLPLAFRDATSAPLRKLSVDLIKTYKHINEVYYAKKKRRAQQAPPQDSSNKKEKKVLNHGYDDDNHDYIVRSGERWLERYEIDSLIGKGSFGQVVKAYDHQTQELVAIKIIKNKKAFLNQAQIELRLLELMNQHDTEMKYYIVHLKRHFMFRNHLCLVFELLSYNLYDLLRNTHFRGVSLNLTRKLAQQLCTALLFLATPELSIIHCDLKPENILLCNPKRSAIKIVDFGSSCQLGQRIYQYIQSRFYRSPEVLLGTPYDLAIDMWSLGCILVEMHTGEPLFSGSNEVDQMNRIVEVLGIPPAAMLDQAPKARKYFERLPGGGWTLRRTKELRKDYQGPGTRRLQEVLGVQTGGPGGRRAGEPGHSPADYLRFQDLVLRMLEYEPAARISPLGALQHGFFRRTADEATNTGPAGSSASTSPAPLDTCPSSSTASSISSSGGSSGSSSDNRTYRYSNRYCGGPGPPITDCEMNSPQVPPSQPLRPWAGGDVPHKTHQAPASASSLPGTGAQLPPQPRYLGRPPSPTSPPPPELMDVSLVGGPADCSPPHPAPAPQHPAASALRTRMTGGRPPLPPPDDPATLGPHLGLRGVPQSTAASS
Test [5] shares this target. Conditions: at 1 µM.
Test [6] addresses T1, Dual specificity tyrosine-phosphorylation-regulated kinase 2 (Homo sapiens) (UniProt Q92630).
T1 sequence (whole entry): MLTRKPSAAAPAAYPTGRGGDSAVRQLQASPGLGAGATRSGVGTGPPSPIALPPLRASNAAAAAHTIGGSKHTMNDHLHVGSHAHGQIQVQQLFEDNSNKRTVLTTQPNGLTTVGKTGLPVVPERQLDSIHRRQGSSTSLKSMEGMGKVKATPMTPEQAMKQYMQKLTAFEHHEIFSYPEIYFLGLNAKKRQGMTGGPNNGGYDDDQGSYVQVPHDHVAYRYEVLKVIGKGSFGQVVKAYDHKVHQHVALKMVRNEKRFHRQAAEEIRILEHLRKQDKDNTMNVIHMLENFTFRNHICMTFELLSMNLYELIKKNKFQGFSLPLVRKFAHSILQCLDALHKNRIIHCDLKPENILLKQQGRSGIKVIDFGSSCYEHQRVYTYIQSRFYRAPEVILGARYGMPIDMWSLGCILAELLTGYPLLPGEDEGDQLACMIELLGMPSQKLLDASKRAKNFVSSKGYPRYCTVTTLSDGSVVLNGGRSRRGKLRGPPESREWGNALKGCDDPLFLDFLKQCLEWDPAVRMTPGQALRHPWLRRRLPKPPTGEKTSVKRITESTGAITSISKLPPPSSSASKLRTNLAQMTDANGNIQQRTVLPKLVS
Conditions: at 0.1 µM.

Test [7] deals with T1, Dual specificity tyrosine-phosphorylation-regulated kinase 2 (Homo sapiens). Conditions: at 1 µM.
In test [8] the target is Glycogen synthase kinase-3 alpha (Homo sapiens) (UniProt P49840). The conditions noted are these: at 0.1 µM.
Chain of Glycogen synthase kinase-3 alpha (Homo sapiens) (P49840 2-483 limits assumed): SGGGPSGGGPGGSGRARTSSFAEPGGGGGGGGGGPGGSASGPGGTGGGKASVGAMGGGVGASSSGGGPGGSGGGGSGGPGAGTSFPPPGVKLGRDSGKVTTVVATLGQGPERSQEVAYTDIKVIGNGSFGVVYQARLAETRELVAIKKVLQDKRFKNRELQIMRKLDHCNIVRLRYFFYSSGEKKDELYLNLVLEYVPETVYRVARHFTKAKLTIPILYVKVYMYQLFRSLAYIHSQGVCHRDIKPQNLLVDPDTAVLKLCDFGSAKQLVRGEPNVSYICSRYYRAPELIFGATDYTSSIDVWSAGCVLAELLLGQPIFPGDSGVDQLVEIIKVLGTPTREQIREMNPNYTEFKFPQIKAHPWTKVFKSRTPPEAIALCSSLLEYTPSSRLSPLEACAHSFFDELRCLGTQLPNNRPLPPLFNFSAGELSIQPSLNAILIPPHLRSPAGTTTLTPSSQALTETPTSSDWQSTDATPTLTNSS
The target is the same in test [9]. Conditions: at 1 µM.
Test [10] deals with Glycogen synthase kinase-3 beta (Homo sapiens) (UniProt P49841). The conditions noted are these: at 0.1 µM.
Chain of Glycogen synthase kinase-3 beta (Homo sapiens) (P49841 whole entry, looked up): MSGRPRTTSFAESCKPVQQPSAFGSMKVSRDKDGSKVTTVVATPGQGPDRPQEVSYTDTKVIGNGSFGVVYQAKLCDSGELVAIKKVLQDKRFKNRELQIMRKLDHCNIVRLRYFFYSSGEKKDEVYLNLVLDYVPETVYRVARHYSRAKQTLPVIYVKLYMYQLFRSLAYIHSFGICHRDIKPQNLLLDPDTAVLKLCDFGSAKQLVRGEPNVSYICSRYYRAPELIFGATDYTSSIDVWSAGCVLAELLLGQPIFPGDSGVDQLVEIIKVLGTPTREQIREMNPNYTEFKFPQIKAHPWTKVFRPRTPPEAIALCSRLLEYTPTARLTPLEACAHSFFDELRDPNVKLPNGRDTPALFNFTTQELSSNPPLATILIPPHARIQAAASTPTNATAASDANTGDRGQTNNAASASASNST

The structures appear in SMILES notation.

One may read the inhibition as the change of the read-out against control, counted positive when it falls.

Chain of Dual specificity protein kinase CLK3 (Homo sapiens) (P49761 whole entry, looked up): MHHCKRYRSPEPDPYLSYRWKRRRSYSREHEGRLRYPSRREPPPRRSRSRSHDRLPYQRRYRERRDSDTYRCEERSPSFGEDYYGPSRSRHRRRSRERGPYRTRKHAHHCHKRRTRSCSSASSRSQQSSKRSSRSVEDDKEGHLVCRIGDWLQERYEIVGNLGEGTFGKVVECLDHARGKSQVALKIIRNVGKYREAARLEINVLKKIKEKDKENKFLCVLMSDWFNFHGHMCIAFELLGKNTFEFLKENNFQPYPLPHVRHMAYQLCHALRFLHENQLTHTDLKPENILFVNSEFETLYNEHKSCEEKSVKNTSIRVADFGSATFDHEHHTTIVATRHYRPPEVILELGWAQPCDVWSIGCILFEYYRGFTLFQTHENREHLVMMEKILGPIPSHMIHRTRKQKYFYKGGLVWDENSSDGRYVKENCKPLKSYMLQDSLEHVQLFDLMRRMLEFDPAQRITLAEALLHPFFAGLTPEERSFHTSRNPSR

For `NS(=O)(=O)c1cccc(Nc2cc(-c3ccc(F)cc3)n[nH]2)c1`, the inhibition in test [1] was 2.68%; in [2], -0.01%; in test [3], 4.42%; in test [4], -1.06%; in [5] it was 2.79%; in [6], 1.93%. Further, the inhibition in test [7] turned out to be 4.01%; in [8], 3.57%; in test [9], 7.78%; in [10], 2.84%.
`CC(C)c1ccc(Nc2nccc(-c3cnn4ncccc34)n2)cc1`: the inhibition in test [1] was 14%; in test [2], 40.6%; in [3], 81.2%; in test [4], 43.4%; in test [5] it was 82.1%; in test [6], 2.73%. Besides, the inhibition in [7] is 14%; in test [8] it was 35.6%; in test [9], 76%; in test [10], 31.3%.
In the case of `COc1cc2ncnc(Nc3ccc(C)c(O)c3)c2cc1OC`, the inhibition was determined as 2.38% in test [1]; 5.24% in test [2]; 7.48% in [3]; 0.95% in test [4]; 4.18% in [5]; 2.96% in test [6]. Further, the inhibition came out at 4.5% in [7], 4.81% in [8], 8.57% in test [9] and 4.62% in test [10].
`NS(=O)(=O)c1ccc(Nc2cc(-c3cccc(O)c3)n[nH]2)cc1`: the inhibition was found to be 2.62% in test [1]; 3.45% in test [2]; 7.37% in [3]; 0.5% in [4]; 2.4% in [5]; 3.82% in [6]. Further, the inhibition in test [7] stood at 4.65%; in [8] it was 2.99%; in test [9] it was 6.38%; in test [10], 2.02%.
As for `C[C@@H](Oc1cc(-n2cnc3ccc(OC[C@@H](O)CO)cc32)sc1C(N)=O)c1ccccc1Cl`, the inhibition in test [1] is 1.12%; in [2], 0.12%; in [3], 3.71%; in test [4], 1.13%; in test [5], 2.69%; in [6], -1.33%. Moreover, the inhibition in [7] came to 1.61%; in [8], 0.1%; in test [9], 3.84%; in test [10], 0.42%.
As for `COc1ccc(-c2nn3ncccc3c2-c2ccnc(Nc3cccc(C(F)(F)F)c3)n2)cc1`, the inhibition in test [1] was 0.95%; in test [2], 2.09%; in test [3] it was 1.66%; in test [4], -0.34%; in test [5], 1.16%; in [6], 1.77%. Also, the inhibition was 0.78% in test [7], 2.36% in test [8], 2.7% in test [9] and 1.41% in test [10].
In the case of `CCS(=O)(=O)c1ccc(OC)c(Nc2ncc(-c3cccc(OC)c3)o2)c1`, the inhibition in [1] came to 13.2%; in test [2], 8.22%; in test [3], 41.4%; in [4] it was 6.86%; in test [5], 37.7%; in [6] it was 3.86%. Moreover, the inhibition in test [7] worked out at 18.4%; in test [8], 1.96%; in test [9], 9.4%; in test [10], 2.23%.
On to `ON=C1CCc2cc(-c3nc(C4CCNCC4)[nH]c3-c3ccncc3)ccc21`, for which the inhibition in test [1] was 0.22%; in test [2], -0.17%; in test [3], 1.12%; in test [4] it was 0.17%; in [5], -0.11%; in [6] it was -0.01%. The inhibition in test [7] came to 1.2%; in [8], 1.4%; in test [9] it was 5.93%; in test [10], 0.85%.
On to `Nc1ccc(C#Cc2cncnc2Nc2ccc(OCc3cccc(F)c3)c(Cl)c2)cc1`, for which the inhibition worked out at 0.7% in test [1]; 3.22% in test [2]; 2.99% in [3]; 0.49% in [4]; 2.12% in [5]; 1.74% in test [6]. The inhibition worked out at 0.41% in test [7], 2.01% in test [8], 1.4% in [9] and 1.95% in test [10].
`CN(C)CCCn1c(-c2nonc2N)nc2cnccc21`: the inhibition came to 1.96% in test [1]; 3.5% in test [2]; 8.9% in test [3]; 0.77% in test [4]; 4.52% in [5]; 2.75% in [6]. The inhibition in [7] was 3.79%; in test [8] it was 2.45%; in [9] it was 15.1%; in [10], 2.77%.
In the case of `COC(=O)c1ccc2c(c1)C(=Cc1cc(Br)c(O)c(Br)c1)C(=O)N2`, the inhibition in test [1] stood at 7.3%; in test [2] it was 14.2%; in test [3] it was 61.9%; in test [4], 9.22%; in test [5], 53.5%; in [6], 5.68%. The inhibition in test [7] was determined as 18.8%; in test [8], 9.38%; in test [9], 42.9%; in test [10] it was 9.77%.
As to `c1ccc(Cc2nc3ccc(Nc4ncnc5ccccc45)cc3[nH]2)cc1`, the inhibition was 5.49% in test [1]; 6.02% in test [2]; 9.77% in test [3]; 5.37% in test [4]; 8.13% in test [5]; 1.99% in test [6]. In addition, the inhibition worked out at 3.84% in [7], 5.62% in test [8], 9.56% in [9] and 5.99% in test [10].
In the case of `CCn1c(-c2nonc2N)nc2ccc(F)cc21`, the inhibition in [1] is 1.23%; in [2], 5.13%; in [3], 10.8%; in test [4] it was -0.23%; in [5], 1.12%; in test [6] it was 4.17%. Moreover, the inhibition in test [7] came out at 4.15%; in test [8], 3.78%; in test [9], 4.96%; in test [10], 3%.
As for `Cc1cc(-c2ccccn2)cc(C)c1/C=C/c1cncc(-c2nn[nH]n2)c1`, the inhibition turned out to be 0.95% in [1]; 2.5% in test [2]; 1.98% in test [3]; 2.58% in [4]; 4.24% in test [5]; 3.69% in test [6]. Further, the inhibition in [7] stood at 4.85%; in test [8] it was 5.73%; in [9] it was 12.5%; in test [10], 5.72%.
For `CN(C)C(=O)O[C@H]1CN[C@H](C#Cc2cc3ncnc(Nc4ccc(OCc5cccc(F)c5)c(Cl)c4)c3s2)C1`, the inhibition in test [1] was 1.86%; in [2], 1.54%; in test [3], 3.38%; in [4], 0.21%; in [5] it was 0.78%; in test [6] it was 2%. Further, the inhibition in [7] came to 2.24%; in test [8], 1.64%; in [9] it was 5.51%; in test [10], 1.31%.
Turning to `CCn1c(-c2nonc2N)nc2c(C#CC(C)(C)O)nc(OCCNC)cc21`, the inhibition in [1] was 0.43%; in test [2] it was 2.71%; in [3] it was 2.94%; in [4], -0.33%; in test [5] it was -0.29%; in [6], 5.86%. Besides, the inhibition in test [7] amounted to 5.26%; in [8] it was 11.6%; in test [9] it was 49.9%; in test [10] it was 8.59%.
